Here are results for 11 molecules from publication PMC5540273 (PLoS ONE, 2017).

The structures appear in SMILES notation.

Among the test systems are MELK; MERTK; MET; MKK7; MKNK1; MKNK2; MLK2; MLK3; MRCKA; MST1R.
Holding throughout (settings): concentration: 1 μM, replicates: in singlicate; n = 1
The test system of a further assay is T1, MEK2.
T1 construct: gene MAP2K2

In a further assay the test system is T2, MEK3.
T2 construct: gene MAP2K3

The next assay deals with T3, MEK4.
T3 construct: gene MAP2K4

The test system of another assay is T4, MEK5.
T4 construct: gene MAP2K5

The test system of a further assay is T5, MEK6.
T5 construct: gene MAP2K6

A further assay has as its system T6, MINK.
T6 construct: gene MINK1

In the next assay the test system is T7, MLCK.
T7 construct: gene MYLK3

The next assay concerns T8, MLK1.
T8 construct: gene MAP3K9

The subject of another assay is T9, MRCKB.
T9 construct: gene CDC42BPB

A further assay deals with T10, MST1.
T10 construct: gene STK4
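Note: KINOMEscan kinase panel screen.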

In the case of `Cc1ccc(NC(=O)Nc2cccc(Cl)c2)cc1-c1ccc(C(=O)Nc2ccncc2)cc1` [GSK1398468], the “%Inh” value amounted to 0% in the assay on MEK2; 0% with MEK3; 38% in the assay with MEK4; 11% in the assay with MEK5; 0% with MEK6; 0% with MELK. The “%Inh” value was found to be 0% in the assay on MERTK; 0% in the assay on MET; 14% in the assay with MINK; 30% with MKK7; 6% with MKNK1; 4% in the assay on MKNK2. Further, the “%Inh” value in the assay with MLCK turned out to be 0%; with MLK1, 0%; in the assay on MLK2, 0%; in the assay with MLK3, 0%; with MRCKA it was 19%; in the assay on MRCKB it was 0%. The “%Inh” value turned out to be 34% in the assay on MST1R and 1% in the assay with MST1.

In the case of `COc1ccc2nc(-c3cccc(C)n3)nc(Nc3ccncc3)c2c1` [GSK204919], the “%Inh” value in the assay with MEK2 is 0%; with MEK3, 0%; with MEK4 it was 17%; with MEK5 it was 1%; in the assay on MEK6 it was 0%; with MELK it was 0%. For the same molecule, the “%Inh” value was 15% in the assay on MERTK; 15% with MET; 30% in the assay with MINK; 0% in the assay with MKK7; 0% in the assay with MKNK1; 9% in the assay with MKNK2. Also, the “%Inh” value was found to be 0% in the assay with MLCK; 0% in the assay with MLK1; 0% with MLK2; 7% in the assay on MLK3; 38% with MRCKA; 94.1% in the assay with MRCKB. The “%Inh” value in the assay with MST1R was 26%; in the assay on MST1, 11%.

Regarding `O=C(Nc1ccccc1)Nc1cccc(Oc2ccc3nccn3n2)c1`, the “%Inh” value in the assay on MEK2 was 0%; in the assay with MEK3, 0%; with MEK4 it was 0%; in the assay with MEK5, 37%; with MEK6, 0%; with MELK, 0%. Besides, the “%Inh” value is reported as 4% with MERTK; 0% in the assay with MET; 13% in the assay with MINK; 0% in the assay on MKK7; 10% in the assay with MKNK1; 0% with MKNK2. Further, the “%Inh” value in the assay with MLCK came out at 7%; in the assay on MLK1 it was 0%; with MLK2, 9%; with MLK3, 0%; in the assay on MRCKA, 1%; in the assay with MRCKB, 4%. Also, the “%Inh” value with MST1R and in the assay with MST1 was 0% throughout.

Consider `O=c1cc(N2CCOCC2)nc2n(Cc3cccc(Cl)c3Cl)ccn12` [GSK2286295], for which the “%Inh” value with MEK2 worked out at 0%; in the assay on MEK3, 0%; with MEK4 it was 6%; in the assay with MEK5, 13%; in the assay on MEK6 it was 0%; in the assay on MELK, 0%. In addition, the “%Inh” value in the assay on MERTK was found to be 29%; in the assay with MET it was 0%; in the assay on MINK, 6%; in the assay on MKK7, 0%; in the assay on MKNK1 it was 7%; with MKNK2, 1%. Besides, the “%Inh” value with MLCK is 16%; in the assay on MLK1, 0%; in the assay on MLK2 it was 0%; with MLK3 it was 7%; in the assay with MRCKA, 8%; with MRCKB, 0%. Besides, the “%Inh” value with MST1R was found to be 25%; with MST1, 0%.

On to `Cc1cc(-c2ccc3c(c2)CC[C@@H](N[C@@H](C)c2ccccc2)C3)cnc1N.Cl` [GW412617], for which the “%Inh” value with MEK2 was found to be 12%; with MEK3, 0%; in the assay on MEK4, 34%; with MEK5 it was 55%; with MEK6 it was 0%; with MELK, 36%. Further, the “%Inh” value is reported as 26% with MERTK; 0% in the assay with MET; 40% with MINK; 1% in the assay with MKK7; 13% with MKNK1; 3% with MKNK2. The “%Inh” value is listed as 0% in the assay with MLCK; 0% with MLK1; 15% with MLK2; 32% with MLK3; 0% in the assay with MRCKA; 4% in the assay on MRCKB. Besides, the “%Inh” value with MST1R turned out to be 38%; in the assay on MST1 it was 1%.

Take `COc1ccc(Nc2nccc(-c3cccc(NC(=O)c4cc5cc(F)ccc5[nH]4)c3)n2)cc1` [GSK1229782]: the “%Inh” value in the assay on MEK2 came out at 0%; in the assay on MEK3, 22%; with MEK4, 28%; with MEK5 it was 96.1%; with MEK6, 3%; with MELK it was 10%. Moreover, the “%Inh” value with MERTK came out at 47%; with MET, 0%; in the assay with MINK it was 55%; with MKK7, 21%; in the assay with MKNK1, 26%; in the assay with MKNK2, 0%. For the same molecule, the “%Inh” value in the assay with MLCK came to 9%; in the assay with MLK1, 5%; in the assay with MLK2 it was 20%; in the assay with MLK3 it was 34%; with MRCKA it was 27%; with MRCKB it was 2%. Moreover, the figures for the “%Inh” value in the assay on MST1R and with MST1 were 31% and 16%, respectively.

For the molecule `Cc1c(O)cccc1Nc1ccnc2ccc(C(F)(F)F)cc12.Cl` [GW466413], the “%Inh” value in the assay with MEK2 is recorded as 0%; with MEK3, 0%; in the assay with MEK4, 19%; in the assay on MEK5, 35%; in the assay with MEK6 it was 0%; in the assay on MELK, 11%. In addition, the “%Inh” value in the assay with MERTK is reported as 0%; with MET, 0%; with MINK, 2%; in the assay on MKK7, 0%; with MKNK1 it was 0%; in the assay with MKNK2 it was 1%. Besides, the “%Inh” value in the assay on MLCK came out at 1%; in the assay on MLK1, 0%; in the assay with MLK2 it was 0%; in the assay with MLK3, 4%; with MRCKA it was 0%; in the assay with MRCKB, 0%. Besides, the “%Inh” value with MST1R and with MST1 was 0% each time.

In the case of `NC(=O)c1nnc2ccccc2c1N`, the “%Inh” value stood at 47% in the assay on MEK2; 46% in the assay with MEK3; 17% in the assay with MEK4; 34% in the assay with MEK5; 0% with MEK6; 9% with MELK. In addition, the “%Inh” value in the assay on MERTK came out at 0%; in the assay on MET, 16%; in the assay on MINK it was 38%; in the assay on MKK7, 0%; in the assay with MKNK1, 12%; with MKNK2, 0%. Moreover, the “%Inh” value with MLCK is 0%; in the assay with MLK1, 84%; in the assay with MLK2 it was 0%; in the assay on MLK3, 0%; in the assay on MRCKA, 0%; in the assay with MRCKB it was 0%. The results for the “%Inh” value in the assay on MST1R and with MST1 were 10% and 4%, respectively.

With `COc1ccc(C2=C(Nc3cccc(C(=O)O)c3)C(=O)NC2=O)cc1` [SB-390765], the “%Inh” value with MEK2 is on record as 15%; in the assay with MEK3, 15%; in the assay on MEK4, 7%; in the assay on MEK5, 40%; with MEK6, 0%; with MELK it was 11%. The “%Inh” value with MERTK was 11%; in the assay on MET, 0%; in the assay on MINK, 8%; in the assay on MKK7, 8%; in the assay on MKNK1, 0%; in the assay with MKNK2, 43%. Moreover, the “%Inh” value in the assay with MLCK is listed as 27%; with MLK1 it was 0%; in the assay with MLK2 it was 0%; in the assay with MLK3, 27%; in the assay with MRCKA it was 0%; with MRCKB it was 8%. The “%Inh” value was 24% in the assay with MST1R and 0% in the assay on MST1.

For the molecule `Cc1ccc(-c2cc(-c3c[nH]nc3-c3ccccn3)ccn2)cc1` [GW684088], the “%Inh” value in the assay on MEK2 was 0%; with MEK3 it was 0%; in the assay on MEK4 it was 9%; with MEK5, 17%; with MEK6, 19%; with MELK, 25%. Also, the “%Inh” value is reported as 13% with MERTK; 0% in the assay on MET; 87% with MINK; 14% with MKK7; 0% in the assay with MKNK1; 1% with MKNK2. Besides, the “%Inh” value with MLCK worked out at 0%; with MLK1, 0%; in the assay on MLK2, 0%; in the assay with MLK3, 15%; with MRCKA it was 2%; in the assay with MRCKB, 0%. In addition, the results for the “%Inh” value in the assay on MST1R and in the assay on MST1 were 13% and 0%, respectively.

Regarding `CCn1c(-c2cccnc2O)nc2cnccc21` [SB-736715], the “%Inh” value amounted to 0% with MEK2; 14% in the assay with MEK3; 0% in the assay on MEK4; 11% with MEK5; 0% in the assay with MEK6; 1% in the assay with MELK. The “%Inh” value with MERTK is on record as 26%; with MET, 0%; with MINK it was 0%; with MKK7, 0%; with MKNK1, 17%; in the assay on MKNK2, 1%. Besides, the “%Inh” value in the assay on MLCK is on record as 0%; in the assay with MLK1, 0%; with MLK2 it was 0%; in the assay with MLK3 it was 0%; in the assay on MRCKA, 4%; in the assay with MRCKB it was 0%. The “%Inh” value with MST1R and in the assay on MST1 was 0% in each case.
